# From PubChem BioAssay
# The list is not random: actives were taken first. Their share in the collection is about 3.1%.
# Wnt bcat act: activates Wnt/beta-catenin signaling in a reporter cell assay; activation, % at 9.35 µM; activator, plate reader; actives 1.2% (n = 300,000); in the data active = activation above about 30%, passing the limit was not always enough; inconclusive = no clear call, values can overlap the other calls;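 note: 0% = neutral control wells and 100% = positive control wells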
# MITF TRPM1 HTS: activators of MITF-driven TRPM1 promoter activity in SK-MEL-5 cells. SK-MEL-5 TRPM1-promoter luciferase, 24 h; % of positive control, neutral wells = 0. activation, % at 12.5 µM. actives 0.75% (n = 300,000);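 active = mean activation of at least 80% with every replicate also reaching 80%; inconclusive = mean reaches 80% but some replicate falls short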;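 note: 0% = neutral control wells and 100% = parthenolide positive control wells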
# C2C12 statin: suppressors of simvastatin-induced myotoxicity in C2C12 myotubes; ATP luminescence, 48 h; scaled: DMSO 0, geranylgeraniol control 100; rescue of ATP level, % at 7.49 µM; actives 0.78% (n = 330,000); AID 602340;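 active = mean ATP rescue above about 67%, or every replicate alone reaching that limit, limit read from the data, passing the limit was not always enough; inconclusive = no clear call, values can overlap the other calls; inactive = mean under the limit and some replicate under it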;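 note: myotubes were challenged with 10 µM simvastatin during compound exposure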
# esBAF inh: SWI/SNF esBAF complex inhibition. mouse ES cells, Bmi1-luciferase knock-in reporter, 24 h; 100% = twice the neutral-well signal. actives 2% (n = 350,000). reporter increase, % at 12.5 µM; in the data active = activation above about 40%; inconclusive = no clear call, values can overlap the other calls;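 note: 0% = median of the plate's neutral control wells and 100% = double that signal; a rise in the Bmi1 reporter signal indicates esBAF inhibition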
# Rtt109 Vps75: inhibitors of Candida albicans Rtt109/Vps75 histone acetyltransferase; Q5AAJ8; purified Rtt109/Vps75, ThioGlo CoA-SH fluorescence, 4 h; inhibition, % at 34.9 µM; actives 0.16% (n = 330,000);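 active = inhibition of at least 50% in every replicate; inconclusive = best replicate reaches 50% inhibition but some replicates fall short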
# Target sequence (Q5AAJ8 whole entry, looked up): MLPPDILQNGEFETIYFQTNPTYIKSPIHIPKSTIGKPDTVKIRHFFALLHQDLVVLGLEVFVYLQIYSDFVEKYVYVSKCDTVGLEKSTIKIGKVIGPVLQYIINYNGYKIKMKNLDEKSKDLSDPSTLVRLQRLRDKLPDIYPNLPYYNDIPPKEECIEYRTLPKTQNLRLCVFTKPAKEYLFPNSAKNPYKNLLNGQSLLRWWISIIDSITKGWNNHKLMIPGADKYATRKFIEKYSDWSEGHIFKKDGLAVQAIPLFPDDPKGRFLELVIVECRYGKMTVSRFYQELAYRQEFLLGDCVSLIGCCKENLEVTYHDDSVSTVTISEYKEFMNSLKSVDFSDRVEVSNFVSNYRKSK
# Starred values were filed as active, the others as inactive; ? = inconclusive; nt = no result given.
SMILES,Wnt bcat act,MITF TRPM1 HTS,C2C12 statin,esBAF inh,Rtt109 Vps75
CCCNC(=O)N1C[C@H](O)COC[C@H]2O[C@@H](CC(=O)N3CCN(C)CC3)CC[C@@H]21,nt,nt,-4,-3,nt
COc1ccccc1C1=NOC(CN2C(=O)c3ccccc3S2(=O)=O)C1 (configuration not stated),37*,104*,nt,nt,-7
C[C@@H](NC(=O)C[C@H]1C=C[C@@H](NC(=O)C2CCC2)[C@H](CO)O1)c1ccccc1,nt,nt,0,-15,nt
CN=CC1=C(O)c2ccccc2C1=O,19,3,5,3,-5
CC1(C)CC(=O)c2sc(N3CCCCC3)nc2C1,nt,50,13,51*,-11
C[C@H](CO)N1C[C@H](C)[C@H](CN(C)Cc2ccccc2F)Oc2cc(C3=CCCCC3)ccc2S1(=O)=O,nt,nt,-5,4,nt
CCOC(=O)c1c(C)oc2c1c1c(c3ccccc32)OCN(CCCC(=O)O)C1,48*,66,-8,51*,0
Clc1ccc(OCCn2cnc3ccccc32)c(Cl)c1,nt,73,-6,71*,5
C[C@@H]1CCCCO[C@H](CN(C)S(C)(=O)=O)[C@@H](C)CN([C@@H](C)CO)C(=O)c2cc(NC(=O)Nc3ccc(F)cc3)ccc2O1,nt,nt,nt,3,nt
CCOC(=O)C1CCN(C(=O)c2cc3c(-c4ccc(OC)c(OC)c4)nn(C)c3s2)CC1,nt,nt,15,4,-3
O=C(C[C@@H]1C[C@H]2c3cc(NS(=O)(=O)c4ccc(F)cc4)ccc3O[C@H]2[C@H](CO)O1)NCc1ccc(Cl)cc1,nt,nt,-6,-27,nt
CCOc1ccc(NC(=S)NC(=O)c2ccco2)cc1,12,89*,-43,?,-5
COc1ccc(NC(=O)Nc2ccc3c(c2)CC(=O)N([C@H](C)CO)C[C@H](C)[C@@H](CN(C)Cc2ccc(Oc4ccccc4)cc2)O3)cc1,nt,nt,-12,-2,nt
COc1ccc(C(=O)c2ccc(Cl)cc2)cc1,1,nt,8,46*,-5
O=C1C(=O)N(Cc2cccnc2)C(c2ccccn2)/C1=C(/O)c1ccccc1 (configuration not stated),4,-4,135*,4,16
Cc1ccc2cc(NC(=O)c3ccccc3)ccc2n1,40*,49,-30,3,-3
C[C@H](CO)N1C[C@H](C)[C@H](CN(C)C(=O)Nc2ccc3c(c2)OCO3)Oc2c(NS(=O)(=O)c3cccs3)cccc2C1=O,nt,nt,-22,0,nt
COc1cccc(NC(=O)c2cccc(Cl)c2)c1,41*,104*,-14,71*,1
Cc1cccc(C(=O)O/N=C(\N)c2cccc([N+](=O)[O-])c2)c1,19,41,nt,nt,-11
O=C(Nc1ccccn1)C(=O)Nc1ccccn1,39*,70,nt,nt,5
Cc1cccc(OCC(=O)O/N=C(\N)c2ccccn2)c1,12,99*,1,38,-1
C[C@@H]1CCCCO[C@@H](CN(C)Cc2ccc3c(c2)OCO3)[C@@H](C)CN([C@@H](C)CO)C(=O)c2cc(NS(=O)(=O)c3ccc(F)cc3)ccc2O1,nt,nt,nt,1,nt
Cn1c(SCc2ccc(C#N)cc2Cl)nc2ccccc21,nt,?,8,87*,-3
Clc1ccccc1-c1nc(-c2ccc(Br)o2)no1,24,nt,9,-20,4
O=C(/C=C/c1cccs1)Nc1sc2c(c1C(=O)O)CCCC2,14,-6,-17,62*,25
SMILES,Wnt bcat act,MITF TRPM1 HTS,C2C12 statin,esBAF inh,Rtt109 Vps75
COc1ccc(/C=N/N2CCN(C)CC2)cc1O,nt,-3,nt,nt,-16
Cc1cc(/C=N/n2cnnc2)c(C)n1-c1ccc(Cl)cc1,-3,-12,nt,nt,7
C[C@@H]1CCCCO[C@@H](CN(C)C(=O)NC2CCCCC2)[C@@H](C)CN([C@@H](C)CO)C(=O)c2cc(NS(=O)(=O)c3cccs3)ccc2O1,nt,nt,-10,1,nt
C[C@@H]1CCCCO[C@@H](CN(C)C(=O)Cc2ccccc2)[C@H](C)CN([C@@H](C)CO)C(=O)c2cc(NC(=O)CCCCCC(=O)Nc3ccccc3N)ccc2O1,nt,nt,nt,17,nt
COc1ccc(Cn2nnnc2C(c2ccccc2OC)N2CCC(C(N)=O)CC2)cc1 (configuration not stated),-1,-10,100*,0,-8
Cc1noc(C)c1-c1ccc(C(=O)Nc2cccc(NS(C)(=O)=O)c2)c2occc12,3,nt,13,4,nt
COc1ccc(-n2c(C)n[nH]c2=O)cc1,-1,-2,4,-1,-3
C(#Cc1ccccc1)Cn1nnc2ccccc21,nt,86*,-42,60*,-10
CCOC(=O)C1=C(C)Nc2ncnn2C1c1ccccc1F (configuration not stated),nt,3,81*,-10,12
CCC(C)N=C1Sc2nc3ccc(C)cc3cc2CN1CCOC (configuration not stated),-3,14,0,29,-2
COc1cc(/C=N/N=C(\N)c2nonc2N)ccc1O,18,53,nt,nt,4
C[C@H]1CCCCO[C@H](CN(C)Cc2ccc(C(F)(F)F)cc2)[C@@H](C)CN([C@@H](C)CO)C(=O)c2cc(NS(=O)(=O)c3ccccc3)ccc2O1,nt,nt,nt,-3,nt
COc1ccc(CCC(=O)N/N=C/c2ccc3c(c2)OCO3)cc1,2,18,2,56*,-2
C=CCSc1nncn1/N=C/c1ccc(OC)cc1,27,92*,nt,nt,-3
C[C@H](CO)N1C[C@H](C)[C@H](CN(C)S(=O)(=O)c2cccs2)Oc2c(NC(=O)c3ccncc3)cccc2C1=O,nt,nt,19,-1,nt
Cc1csc(NC(=O)CSc2nc3[nH]c(=O)cc(O)c3s2)n1,0,-87,175*,-4,-6
O=C(c1ccco1)N1CCN(Cc2ccc(F)cc2Cl)CC1,7,51,2,46*,5
O=C(COc1ccccc1)Nc1cccc(-c2nn[nH]n2)c1,-2,-1,-2,-10,-5
Cc1ccc2cc3c(N)c(C(=O)N4CCOCC4)sc3nc2c1,59*,11,nt,nt,11
Cc1nc(SCCC(=O)O)c2cc(-c3ccccc3)sc2n1,-1,-50,67*,-73,22
O=C(Nc1ccc(NC(=O)c2cccs2)cc1)c1cccs1,6,?,-37,53*,4
COc1ccc(NC(=O)CSc2nccn2Cc2ccco2)cc1,36*,57,4,36,-8
CO[C@@H]1CN(C)C(=O)c2cc(NC(=O)c3nc4ccccc4s3)ccc2OC[C@@H](C)N(Cc2ccccc2)C[C@H]1C,nt,nt,-28,-12,nt
CC(C)C(=O)Nc1nnc(NC(=S)Nc2ccccc2)s1,8,37,23,76*,8
CO[C@@H]1CN(C)C(=O)c2ccc(NS(=O)(=O)c3ccccc3)cc2OC[C@@H](C)N(Cc2ccccn2)C[C@H]1C,nt,nt,-11,-3,nt
SMILES,Wnt bcat act,MITF TRPM1 HTS,C2C12 statin,esBAF inh,Rtt109 Vps75
Cc1cc(OCC(=O)N(C)Cc2ccccc2)ccc1Br,17,37,15,43*,-3
Cn1cc([C@@H]2C[C@H]3CN(Cc4cccc(Cl)c4)C(=O)[C@]34CCCN24)c(-c2ccccc2)n1,-1,-5,-7,5,-4
CCc1ccc(NC(=O)c2cc(CC(C)C)on2)cc1,59*,nt,-2,71*,-6
O=C(C[C@@H]1CC[C@H]2[C@@H](COC[C@@H](O)CN2Cc2cccc(C(F)(F)F)c2)O1)NCc1ccc(F)cc1,nt,nt,7,4,nt
C[C@@H]1CN([C@@H](C)CO)C(=O)Cc2cc(NS(=O)(=O)c3cn(C)cn3)ccc2O[C@H]1CN(C)Cc1ccc(-c2ccccc2)cc1,nt,nt,?,-3,nt
Cc1cccc(NC(=O)N2CCCCCC2)c1,6,33,-6,43*,0
